Read-out in assay [1]: Cyclin D1 (CCND1), CCND1 (gene 595)
Kind of assay: LTEA_HepaRG_CCND1: Life Technologies and Expression Analysis (LTEA) Assay for Cyclin D1 (CCND1) using HepaRG (AID 2283451). The following applies: mRNA level, 48 h; actives raise or lower the signal. Summed up: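 Differentiated human HepaRG cells in serum-free induction medium were exposed 48 h to eight half-log concentrations up to 100 uM in 0.5% DMSO; mRNA quantified by TaqMan qRT-PCR, normalized to ACTB, GAPDH, POLR2A, fitted bidirectionally versus DMSO.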

Read-out in assay [2]: catalase (CAT), CAT (gene 847)
Kind of assay: LTEA_HepaRG_CAT: Life Technologies and Expression Analysis (LTEA) Assay for catalase (CAT) using HepaRG (AID 2283452). The following applies: mRNA level, 48 h; actives raise or lower the signal. Summed up:
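HepaRG cells in serum-free induction medium, 0.5% DMSO vehicle, exposed 48 h in duplicate over 8 half-log concentrations from 100 uM. CAT mRNA measured by qRT-PCR, normalized to ACTB, GAPDH, POLR2A; bidirectional fit versus DMSO.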

Read-out in assay [3]: flavin-containing dimethylaniline monooxygenases 3 (FMO3), FMO3 (gene 2328)
Briefly: LTEA_HepaRG_FMO3: Life Technologies and Expression Analysis (LTEA) Assay for flavin-containing dimethylaniline monooxygenases 3 (FMO3) using HepaRG (AID 2283453). The following applies: mRNA level, 48 h; actives raise or lower the signal. Summed up:
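HepaRG, 48 h exposure, 8-pt half-log series from 100 uM, 0.5% DMSO vehicle, duplicates; FMO3 transcript by Fluidigm TaqMan qRT-PCR, housekeeping-normalized; gain/loss fit vs DMSO.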

Read-out in assay [4]: Cytochrome P450 (CYP1A1), CYP1A1 (gene 1543)
Kind of assay: LTEA_HepaRG_CYP1A1: Life Technologies and Expression Analysis (LTEA) Assay for Cytochrome P450 (CYP1A1) using HepaRG (AID 2283454). The following applies: mRNA level, 48 h; actives raise or lower the signal. In a few lines:
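Differentiated HepaRG cells in serum-free induction medium were exposed in duplicate for 48 h to eight half-log concentrations up to 100 uM in 0.5% DMSO. CYP1A1 mRNA was quantified by TaqMan qRT-PCR, normalized to ACTB, GAPDH and POLR2A.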

Read-out in assay [5]: CFLAR gene, CFLAR (gene 8837)
Briefly: LTEA_HepaRG_CFLAR: Life Technologies and Expression Analysis (LTEA) Assay for CFLAR gene using HepaRG (AID 2283455). The following applies: mRNA level, 48 h; actives raise or lower the signal. In a few lines:
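Differentiated HepaRG cells in serum-free induction medium were exposed 48 h in duplicate to eight half-log concentrations up to 100 uM in 0.5% DMSO; mRNA measured by TaqMan qRT-PCR, normalized to ACTB, GAPDH, POLR2A; bidirectional fitting versus DMSO.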

Read-out in assay [6]: Forkhead box O1 (FOXO1), FOXO1 (gene 2308)
Briefly: LTEA_HepaRG_FOXO1: Life Technologies and Expression Analysis (LTEA) Assay for Forkhead box O1 (FOXO1) using HepaRG (AID 2283456). The following applies: mRNA level, 48 h; actives raise or lower the signal. Summed up: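 Differentiated HepaRG cells, in serum-free induction medium with 0.5% DMSO, exposed 48 h in duplicate to 8-point half-log series from 100 uM. FOXO1 mRNA measured by TaqMan qRT-PCR, normalized to ACTB, GAPDH, POLR2A; bidirectional fit versus DMSO.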

Assay [7] in a line: CEETOX_H295R_TESTO: CeeTox H295R High-throughput Steroidogenesis Assay for Testosterone (TESTO) (AID 2283457). The following applies: actives raise or lower the signal. Summed up: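 H295R human adrenal cells in DMEM/F12 with ITS+ and Nu-Serum, exposed to chemicals for 48 h. Testosterone in medium measured by MTBE extraction, reverse-phase HPLC-MS/MS; bidirectional fit versus DMSO baseline. MTT viability checked in same wells.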

Read-out in assay [8]: growth arrest and DNA damage 45 (GADD45A), GADD45A (gene 1647)
Kind of assay: LTEA_HepaRG_GADD45A: Life Technologies and Expression Analysis (LTEA) Assay for growth arrest and DNA damage 45 (GADD45A) using HepaRG (AID 2283458). The following applies: mRNA level, 48 h; actives raise or lower the signal. Summed up: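 Human HepaRG liver cells are treated in duplicate for 48 h with chemicals in 0.5% DMSO, highest concentration 100 uM. Expression is read by qRT-PCR and analyzed in both directions against vehicle.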

Read-out in assay [9]: Forkhead box O3 (FOXO3), FOXO3 (gene 2309)
Briefly: LTEA_HepaRG_FOXO3: Life Technologies and Expression Analysis (LTEA) Assay for Forkhead box O3 (FOXO3) using HepaRG (AID 2283459). The following applies: mRNA level, 48 h; actives raise or lower the signal. Summed up:
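Differentiated human HepaRG cells, 48 h post-plating, exposed in duplicate for 48 h in serum-free induction medium; 8-point half-log series from 100 uM in 0.5% DMSO. FOXO3 mRNA by TaqMan qRT-PCR, normalized to ACTB/GAPDH/POLR2A; bidirectional fit versus DMSO.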

Read-out in assay [10]: growth arrest and DNA damage 45 (GADD45B), GADD45B (gene 4616)
Briefly: LTEA_HepaRG_GADD45B: Life Technologies and Expression Analysis (LTEA) Assay for growth arrest and DNA damage 45 (GADD45B) using HepaRG (AID 2283461). The following applies: mRNA level, 48 h; actives raise or lower the signal. In a few lines:
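Differentiated HepaRG cells, plated 48 h then switched to serum-free induction medium, were exposed 48 h in duplicate to eight half-log concentrations from 100 uM in 0.5% DMSO; mRNA quantified by qRT-PCR, normalized to ACTB/GAPDH/POLR2A, bidirectional fit versus DMSO.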

Read-out in assay [11]: ABC Transporter (ABCC3), ABCC3 (gene 8714)
Kind of assay: LTEA_HepaRG_ABCC3: Life Technologies and Expression Analysis (LTEA) Assay for ABC Transporter (ABCC3) using HepaRG (AID 2283462). The following applies: mRNA level, 48 h; actives raise or lower the signal. In a few lines: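 HepaRG cells in serum-free induction medium were exposed for 48 h in duplicate to 8-point half-log concentrations topping at 100 uM in 0.5% DMSO. ABCC3 mRNA was measured by qRT-PCR normalized to ACTB, GAPDH and POLR2A, with bidirectional fitting versus DMSO.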

Read-out in assay [12]: ABC Transporter (ABCB11), ABCB11 (gene 8647)
Kind of assay: LTEA_HepaRG_ABCB11: Life Technologies and Expression Analysis (LTEA) Assay for ABC Transporter (ABCB11) using HepaRG (AID 2283463). The following applies: mRNA level, 48 h; actives raise or lower the signal. In a few lines: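 Differentiated human HepaRG cells in serum-free induction medium, dosed in duplicate for 48 h. Eight-point half-log series from 100 uM in 0.5% DMSO; ABCB11 mRNA by qRT-PCR, normalized to ACTB, GAPDH, POLR2A, fitted bidirectionally versus DMSO.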

Read-out in assay [13]: ABC Transporter (ABCC2), ABCC2 (gene 1244)
Briefly: LTEA_HepaRG_ABCC2: Life Technologies and Expression Analysis (LTEA) Assay for ABC Transporter (ABCC2) using HepaRG (AID 2283464). The following applies: mRNA level, 48 h; actives raise or lower the signal. Summed up:
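HepaRG cells were plated 48 h, switched to serum-free induction medium, then exposed in duplicate for 48 h to 8 concentrations (top 100 uM, half-log steps, 0.5% DMSO). ABCC2 mRNA was measured by qRT-PCR normalized to ACTB/GAPDH/POLR2A; bidirectional fitting versus DMSO.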

Read-out in assay [14]: Broad substrate specificity ATP-binding cassette transporter ABCG2 (Homo sapiens) (UniProt Q9UNQ0)
Kind of assay: LTEA_HepaRG_ABCG2: Life Technologies and Expression Analysis (LTEA) Assay for ABC Transporter (ABCG2) using HepaRG (AID 2283465). The following applies: mRNA level, 48 h; actives raise or lower the signal. Summed up: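 Differentiated HepaRG cells were exposed for 48 h in serum-free induction medium to 8 half-log concentrations, top 100 uM, in 0.5% DMSO. ABCG2 mRNA was measured by qRT-PCR, normalized to ACTB, GAPDH and POLR2A, with bidirectional fitting versus DMSO.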

Read-out in assay [15]: ATP-citrate lyase (ACLY), ACLY (gene 47)
Briefly: LTEA_HepaRG_ACLY: Life Technologies and Expression Analysis (LTEA) Assay for ATP-citrate lyase (ACLY) using HepaRG (AID 2283466). The following applies: mRNA level, 48 h; actives raise or lower the signal. Summed up: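 Differentiated HepaRG cells exposed 48 h in serum-free induction medium to eight half-log concentrations up to 100 uM in 0.5% DMSO, duplicates. Transcript measured by Fluidigm TaqMan qRT-PCR, normalized to ACTB, GAPDH, POLR2A; bidirectional fit versus DMSO.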

Read-out in assay [16]: Peroxisomal acyl-coenzyme A oxidase 1 (ACOX1) gene, ACOX1 (gene 51)
Briefly: LTEA_HepaRG_ACOX1: Life Technologies and Expression Analysis (LTEA) Assay for Peroxisomal acyl-coenzyme A oxidase 1 (ACOX1) gene using HepaRG (AID 2283467). The following applies: mRNA level, 48 h; actives raise or lower the signal. In a few lines:
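HepaRG cells, plated 48 h then switched to serum-free induction medium, were exposed in duplicate for 48 h to 8-point half-log concentrations up to 100 uM in 0.5% DMSO. ACOX1 mRNA was measured by qRT-PCR, normalized to ACTB/GAPDH/POLR2A, and fitted bidirectionally versus DMSO.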

Read-out in assay [17]: Bcl-2 (BAD) gene, BAD (gene 572)
Kind of assay: LTEA_HepaRG_BAD: Life Technologies and Expression Analysis (LTEA) Assay for Bcl-2 (BAD) gene using HepaRG (AID 2283469). The following applies: mRNA level, 48 h; actives raise or lower the signal. In a few lines: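 Differentiated HepaRG cells were exposed in duplicate in 0.5% DMSO for 48 h to eight-point half-log concentrations up to 100 uM. BAD mRNA was measured by Fluidigm TaqMan qRT-PCR, normalized to ACTB, GAPDH and POLR2A, and fitted bidirectionally against DMSO.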

Read-out in assay [18]: Bcl-2 (BAX) gene, BAX (gene 581)
Briefly: LTEA_HepaRG_BAX: Life Technologies and Expression Analysis (LTEA) Assay for Bcl-2 (BAX) gene using HepaRG (AID 2283470). The following applies: mRNA level, 48 h; actives raise or lower the signal. Summed up:
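Concentration-response endpoint fitted in both directions relative to 0.5% DMSO vehicle. Human HepaRG cultures receive test chemicals for 48 h at up to 100 uM; BAX mRNA is quantified by qRT-PCR against housekeeping genes.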

Read-out in assay [19]: Alkaline Phosphatase, Placental (ALPP) gene, ALPP (gene 250)
Briefly: LTEA_HepaRG_ALPP: Life Technologies and Expression Analysis (LTEA) Assay for Alkaline Phosphatase, Placental (ALPP) gene using HepaRG (AID 2283468). The following applies: mRNA level, 48 h; actives raise or lower the signal. In a few lines: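 Differentiated human HepaRG cells were plated and cultured 48 h, then exposed in duplicate for 48 h in serum-free induction medium to eight half-log concentrations from 100 uM in 0.5% DMSO. ALPP mRNA was measured by TaqMan qRT-PCR, normalized to ACTB, GAPDH, POLR2A.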

Read-out in assay [20]: ABC Transporter (ABCB1), ABCB1 (gene 5243)
Kind of assay: LTEA_HepaRG_ABCB1: Life Technologies and Expression Analysis (LTEA) Assay for ABC Transporter (ABCB1) using HepaRG (AID 2283460). The following applies: mRNA level, 48 h; actives raise or lower the signal. In a few lines:
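HepaRG cells exposed in duplicate for 48 h in serum-free induction medium to eight half-log concentrations up to 100 uM in 0.5% DMSO. ABCB1 mRNA quantified by qRT-PCR, normalised to ACTB, GAPDH and POLR2A; fitted bidirectionally versus DMSO.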

The source made the active and inactive calls. How the source made its calls: active means hit-call score of the fitted dose curve at least 0.9, where 1 is the maximum; inactive means score below 0.9.

Sequence of Broad substrate specificity ATP-binding cassette transporter ABCG2 (Homo sapiens) (Q9UNQ0 whole entry, looked up): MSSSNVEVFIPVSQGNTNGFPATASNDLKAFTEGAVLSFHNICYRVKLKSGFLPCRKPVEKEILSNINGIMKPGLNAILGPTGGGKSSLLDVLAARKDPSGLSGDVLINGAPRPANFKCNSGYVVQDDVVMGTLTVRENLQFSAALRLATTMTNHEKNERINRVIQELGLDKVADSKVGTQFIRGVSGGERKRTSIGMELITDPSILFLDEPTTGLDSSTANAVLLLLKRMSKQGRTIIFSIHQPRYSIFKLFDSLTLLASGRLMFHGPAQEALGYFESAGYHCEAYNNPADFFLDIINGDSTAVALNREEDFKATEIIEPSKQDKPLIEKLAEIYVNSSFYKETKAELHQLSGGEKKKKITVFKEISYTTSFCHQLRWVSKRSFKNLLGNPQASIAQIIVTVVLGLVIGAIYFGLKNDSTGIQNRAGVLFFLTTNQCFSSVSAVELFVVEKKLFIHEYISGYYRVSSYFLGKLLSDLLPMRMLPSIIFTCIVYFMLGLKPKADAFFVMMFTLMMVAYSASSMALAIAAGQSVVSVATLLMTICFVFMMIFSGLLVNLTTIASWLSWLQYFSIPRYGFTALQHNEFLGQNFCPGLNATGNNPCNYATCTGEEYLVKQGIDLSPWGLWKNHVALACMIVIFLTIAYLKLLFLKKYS

For orientation: AC50 means the midpoint of the concentration-response curve, whichever way the signal moves. As to `CCC(=C(c1ccc(O)cc1)c1ccc(OCCN(C)C)cc1)c1ccccc1`, the call in assay [1], in assay [2], in [3], in assay [7], in assay [8] and in assay [9] was inactive. Besides, the result in assay [10], in assay [12], in [14], in assay [15], in [16] and in [17] was inactive. The compound was classed as inactive in assay [18]. Also, the AC50 in assay [4] is 93.3 µM (active); in assay [5], 97.3 µM (active); in assay [6] it was 82.6 µM (active); in assay [11], 82.1 µM (active); in [13], 86.1 µM (active).
Take `C=C(C)C(=O)OCCC(F)(F)C(F)(F)C(F)(F)C(F)(F)C(F)(F)C(F)(F)F`: the call in assay [1], in [2], in assay [3], in [5], in assay [6] and in assay [8] was inactive. The outcome in assay [9], in assay [10], in [12], in [13], in assay [14] and in [15] was inactive. Further, the call in [16], in assay [19], in assay [17] and in assay [18] was inactive. Moreover, the AC50 in assay [4] is 10.2 µM (active).
For the compound `CCCCCCCCC(=O)O`, the compound was called inactive in assay [1], in [2], in [3], in assay [4], in assay [5] and in assay [6]. Also, the outcome in assay [8], in [9], in assay [20], in assay [10], in assay [11] and in assay [12] was inactive. Moreover, the result in assay [13], in assay [14], in [15], in assay [16], in assay [19] and in assay [17] was inactive. Besides, the call in assay [18] was inactive.

The record behind these values is PubChem BioAssay (EPA / NIEHS).
